Records with an inconclusive call do not appear. The source made the active and inactive calls. Calls come from the whole dose curve; as a rule, active = well fitted curve in the direction sought with a large enough effect; inconclusive = small, poorly fitted or top-dose-only effect, or another doubt; inactive = no such curve, though single readings can be large; an effect the other way counts as inactive or inconclusive.
Experiments:
[1] = MultiTox-Fluor Cytotoxicity Assay - LYMP1-003 - Dead Cells (AID 961); details: LYMP1-003 lymphoblastoid cells, dead-cell protease fluorescence; series mostly up to 92.2 µM;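 note: cells exposed to compound for 16 h at 37 °C; nearly all actives have a fitted effect of over 70% in size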
In short: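 Human lymphoblastoid LYMP1-003 cells (2500/well) were treated with compounds for 16 hr at 37 C in complete medium. Dead-cell protease release was read by bis-AAF-R110 fluorescence (Ex/Em 485/520). AC50 came from Hill fits, normalized to DMSO and 15 uM tetraoctylammonium bromide.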

[2] = Cell Viability - LYMP1-003 - Assay at 24 hr (AID 963); details: LYMP1-003 lymphoblastoid cell viability; series mostly up to 92.2 µM
In short: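 CellTiter-Glo luminescence (intracellular ATP) read after 24 hr, 37 C compound exposure of 2500 LYMP1-003 human lymphoblastoid cells/well in complete medium; qHTS concentration series; AC50 via standard Hill equation.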

[3] = Cell Viability - LYMP1-003 - Assay at 40 hr (AID 964); details: LYMP1-003 lymphoblastoid viability; series mostly up to 92.2 µM; note: nearly all actives have a fitted effect of over 60% in size
In short: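 LYMP1-003 lymphoblastoid cells, 2500/well; 5 hr preincubation, 40 hr compound exposure, 37 C; CellTiter-Glo 30 min RT; luminescence; Hill-fit AC50. Positive control tetraoctylammonium bromide.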

[4] = Cell Viability - LYMP2-003 (AID 965); details: LYMP2-003 lymphoblastoid cell viability; series mostly up to 92.2 µM;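 note: cells exposed to compounds for 24 h before reading; nearly all actives have a fitted effect of over 50% in size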
In short: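 Seed 2500 lymphoblastoid cells/well; incubate 5 hr, 37 C; add compounds; incubate 24 hr, 37 C; add CellTiter-Glo, 30 min RT; read luminescence. AC50 from Hill fit.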

[5] = Cell Viability - LYMP2-004 (AID 966); details: LYMP2-004 lymphoblastoid cell viability, qHTS; series mostly up to 92.2 µM; note: nearly all actives have a fitted effect of over 65% in size
In short: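 Luminescent ATP read-out (CellTiter-Glo, 30 min RT) after 24 hr compound exposure at 37 C; 2500 lymphoblastoid cells/well, complete medium. Decrease in ATP = cytotoxicity; AC50 from standard Hill model.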

[6] = Cell Viability - LYMP2-005 (AID 967); details: LYMP2-005 lymphoblastoid cell viability; series mostly up to 92.2 µM;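 note: cells exposed to compound for 24 h at 37 °C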
In short: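 Acute cytotoxicity is scored as a concentration-dependent drop in intracellular ATP in human lymphoblastoid LYMP2-005 cells after 24 h compound treatment. ATP is quantified by luciferase luminescence, and AC50 is derived by Hill-equation modelling.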

[7] = Cell Viability - LYMP2-009 (AID 968); details: LYMP2-009 lymphoblastoid cell viability; series mostly up to 92.2 µM;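 note: cells exposed to compound for 24 h at 37 °C; nearly all actives have a fitted effect of over 55% in size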
[8] = Cell Viability - LYMP2-011 (AID 969); details: LYMP2-011 lymphoblastoid cells viability; series mostly up to 92.2 µM;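 note: cells exposed to compound for 24 hours; nearly all actives have a fitted effect of over 60% in size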
In short: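 Luminescent ATP read-out (CellTiter-Glo, 30 min RT) after 24 hr compound exposure at 37 C in human lymphoblastoid cells, 2500 cells/well. Decreasing ATP indicates cytotoxicity; AC50 from standard Hill fit.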

[9] = Cell Viability - LYMP2-013 (AID 970); details: LYMP2-013 lymphoblastoid cells viability; series mostly up to 92.2 µM;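 note: cells exposed to compound for 24 h at 37 °C; nearly all actives have a fitted effect of over 55% in size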
In short: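 CellTiter-Glo luminescence (cellular ATP) read after 30 min at RT. Cells: human lymphoblastoid line, 2500/well, 24 hr compound exposure at 37 C. Tetraoctylammonium bromide positive control; AC50 via standard Hill fit of qHTS titrations.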

Measured: outcome

CC(=O)O[C@@H]1CC(C)=C2[C@H]1[C@H](C)CC[C@H]2/C=C(\C)C(=O)O
inactive: all assays above

Cc1ccc(N)cc1O
inactive: all assays above

Source: PubChem BioAssay (NCATS)
